Over roughly 81,000 sequences, “one-hybrid fitness for binding NBS DNA” has its median near -0.1; the highest 2% begin near 0.36. Only a selection was taken, and the highest values are over-represented in it overall.
B1: Caulobacter ParB omega fusion; a variant is named by its letters at X, in order, B8GW30 (parent)
chain: MESVVVGEPGMSEGRRGLGRGLSALLGEVDAAPAQAPGEQLGGSREAPIEILQRNPDQPRRTFREEDLEDLSNSIREKGVLQPILVRPSPDTAGEYQIVAGERAWRAAQRAGLKTVPIMVRELDDLAVLEIGIIENVQRADLNVLEEALSYKVLMEKFERTQENIAQTIGKSXSHVANXMRLLXLPDEVQSYLVSGELTAXHARAIAAAADPVALAKQIIEGGLSVRETEALARKAPNLSAGKSKGGRPPRVKDTDTQALESDLSSVLGLDVSIDHRGSTGTLTITYATLEQLDDLCNRLTRGI

Variants of: B1
Test: one-hybrid fitness for binding NBS DNA (the Noc-binding site; scaled: cognate 1, non-cognate 0); higher = stronger binding
Details: with NBS DNA site
Procedure, shortened: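 In E. coli USO, a HIS3 reporter with its site placed 19 bp from the promoter was used to select Caulobacter ParB variants randomised at four specificity codons. Growth lasted 48 hours at 37°C on histidine-free M9 containing 0.1 mM IPTG and 5 mM 3-AT. Fitness was taken as the log change in variant-to-wild-type read ratio from Illumina sequencing of pre- and post-selection plasmids, rescaled between the non-cognate and cognate sites.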

Variant | one-hybrid fitness for binding NBS DNA
QYMD | ≤ 0.2
QYHR | 0.541
NPVN | ≤ 0.2
YEWR | ≤ 0.2
QQIF | ≤ 0.2
YGVH | ≤ 0.2
SDSA | ≤ 0.2
TTTF | ≤ 0.2
EAYV | ≤ 0.2
QLSK | ≤ 0.2
GGTS | ≤ 0.2
IDHN | ≤ 0.2
HIKY | ≤ 0.2
SKIG | ≤ 0.2
APVA | ≤ 0.2
QMVN | ≤ 0.2
DMKT | ≤ 0.2
NMKT | ≤ 0.2
QMKT | 0.75
QMVT | 0.373
EKHS | ≤ 0.2
VRAW | ≤ 0.2

Variant | one-hybrid fitness for binding NBS DNA
HGTC | ≤ 0.2
VCQG | ≤ 0.2
HNDV | ≤ 0.2
TFTP | ≤ 0.2
WASL | ≤ 0.2
AFSH | ≤ 0.2
NKRR | 0.235
QKYR | 0.505
QKGR | 0.616
QKRR | 0.993
DKRR | ≤ 0.2
QKHR | 0.661
QKGP | ≤ 0.2
QKGN | ≤ 0.2
QKHN | ≤ 0.2
QKHY | 0.206
QKER | 0.363
QKYP | ≤ 0.2
PTNP | ≤ 0.2
HCFY | ≤ 0.2
IFEL | ≤ 0.2
SQFR | ≤ 0.2

Variant | one-hybrid fitness for binding NBS DNA
SQRR | ≤ 0.2
VILC | ≤ 0.2
QAWG | ≤ 0.2
NLDR | ≤ 0.2
PTAP | ≤ 0.2
DHKN | ≤ 0.2
EVMR | ≤ 0.2
TDVL | ≤ 0.2
SRRL | ≤ 0.2
GLRT | ≤ 0.2
RKDR | 0.443
RKNR | 0.639
RKHR | 0.648
RKNP | ≤ 0.2
RKHF | ≤ 0.2
RKYF | ≤ 0.2
RKYN | ≤ 0.2
RKNC | 0.281
RKHQ | ≤ 0.2
RKYR | 0.573
GTKM | ≤ 0.2
DLTE | ≤ 0.2

Variant | one-hybrid fitness for binding NBS DNA
LAPI | ≤ 0.2
SAAD | ≤ 0.2
NGLS | ≤ 0.2
NRSI | ≤ 0.2
RRTL | ≤ 0.2
LHEN | ≤ 0.2
HLQP | ≤ 0.2
MMSM | ≤ 0.2
LRWK | ≤ 0.2
RKQM | ≤ 0.2
RKGR | 0.606
RKWH | ≤ 0.2
RKQR | 0.573
RKQQ | ≤ 0.2
RKSR | 0.581
RKGP | ≤ 0.2
RKGH | 0.301
RKWR | 0.49
RKWP | ≤ 0.2
RKSD | ≤ 0.2
RKSH | 0.211
MTIG | ≤ 0.2

Variant | one-hybrid fitness for binding NBS DNA
VDYG | ≤ 0.2
AHFR | ≤ 0.2
QHIC | ≤ 0.2
TCFS | ≤ 0.2
VSQV | ≤ 0.2
PITE | ≤ 0.2
GSCV | ≤ 0.2
NCKS | ≤ 0.2
YSQQ | ≤ 0.2
MHKT | ≤ 0.2
PLRH | ≤ 0.2
SRLF | ≤ 0.2
IRKG | ≤ 0.2
HKFT | ≤ 0.2
RKRK | 0.222
RKRM | 0.258
RKRR | 0.736
PTAM | ≤ 0.2
